# Screens from PubChem BioAssay.
# Sampled rows, rich in hits. Any-hit rate of the full collection: about 3.5%.
# TEAD-YAP block: TEAD-YAP interaction inhibition, primary screen, TEAD-YAP interaction inhibitor project, luminescence, HEK-TIYL cells; TEAD-Gal4/YAP UAS-luciferase luminescence; inhibition, % at 9.12 µM; hit rate 1.4% among 640,000; in the data active = inhibition above about 32%;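 note: 0% = median of test compound wells and 100% = reference inhibitor wells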
# GPR151 activ: activators of human GPR151, primary screen, cell-based, PathHunter beta-arrestin, luminescence | G-protein coupled receptor 151 (Homo sapiens), Q8TDV0 | activation, % at 11.2 µM | PathHunter beta-arrestin GPR151 cells | hit rate 1% among 650,000; in the data active = activation above about 4.9%;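 note: 0% = median of compound wells and 100% = cells with positive control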
# MITF inh: MITF inhibitors, primary screen, biochemical, AlphaScreen, human | inhibition, % at 2.6 µM | hit rate 0.91% among 650,000 | Microphthalmia-associated transcription factor (Homo sapiens), O75030 | AID 1259374, 2018 | AlphaScreen MITF homodimerization, bead proximity signal; in the data active = inhibition above about 50%;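 note: 0% = vehicle wells with protein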
# Target sequence (O75030 whole entry, looked up): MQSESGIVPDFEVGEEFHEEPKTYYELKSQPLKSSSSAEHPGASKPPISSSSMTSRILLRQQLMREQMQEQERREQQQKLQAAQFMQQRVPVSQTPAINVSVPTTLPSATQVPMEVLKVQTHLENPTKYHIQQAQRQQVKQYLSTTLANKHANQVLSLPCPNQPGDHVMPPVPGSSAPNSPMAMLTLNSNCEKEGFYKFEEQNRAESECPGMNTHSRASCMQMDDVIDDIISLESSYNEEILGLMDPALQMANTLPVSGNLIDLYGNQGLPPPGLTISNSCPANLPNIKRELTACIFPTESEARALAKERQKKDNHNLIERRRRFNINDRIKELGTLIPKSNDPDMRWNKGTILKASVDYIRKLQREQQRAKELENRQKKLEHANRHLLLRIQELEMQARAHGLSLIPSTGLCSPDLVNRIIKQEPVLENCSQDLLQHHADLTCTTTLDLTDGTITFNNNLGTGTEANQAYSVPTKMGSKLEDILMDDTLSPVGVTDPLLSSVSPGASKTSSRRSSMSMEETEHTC
# FBW7 activator: FBW7 E3 ligase activators, primary screen, biochemical, AlphaScreen, human; F-box/WD repeat-containing protein 7 (Homo sapiens), Q969H0; AlphaScreen FBW7–phospho-cyclin E peptide binding, activator screen; normalized activity (activation), % at 26.1 µM; hit rate 0.13% among 650,000; in the data active = normalized activity above about 1.9%;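 note: purified mutant Fbw7 with reduced substrate affinity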
# GPR151 conf act: GPR151 activators, triplicate retest, confirmation, cell-based, PathHunter beta-arrestin, luminescence; shares compounds with GPR151 activ; GPR151 PathHunter beta-arrestin cells, 90 min; % of EA-reagent control over plate median; activation, % at 11.2 µM; 6,700 tested, under 10 active;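 active = mean percent activation across replicates above the confirmation screen cutoff of 4.91%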
# GPR119 ag: GPR119 activators in beta-arrestin cells, counter-screen for GPR151 activator project, cell-based, PathHunter beta-arrestin, luminescence, triplicate; AID 1508611, 2020; activation, % at 11.2 µM; 90 min; 0 = compound-well median, 100 = enzyme-acceptor control; hit rate 0.3% among 6,700; shares compounds with GPR151 activ;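 active = mean percent activation in the counterscreen above 29.09%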;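 note: counterscreen on off-target GPR119 to flag nonselective hits from the GPR151 activator screen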
# Numbers without * were called inactive; . = no result given; ! = not active in a repeat.
SMILES,TEAD-YAP block,GPR151 activ,MITF inh,FBW7 activator,GPR151 conf act,GPR119 ag
CCNS(=O)(=O)c1ccc(NC(=O)Nc2cccc([N+](=O)[O-])c2)cc1,2,13*,5,0,0,3
CCOC(=O)c1c(NC(=O)/C=C/c2ccccc2)sc(C)c1-c1ccc(OC)c(OC)c1,13,-1,10,0,.,.
C=CCn1c(COc2cccc(C)c2C)n[nH]c1=S,4,5.0*,4,0,0,1
Clc1cc2c(cc1-c1nc(-c3ccccc3)c(-c3ccccc3)[nH]1)OCO2,-1,6.6*,47,0,2,20
CCc1cc(N2CCCC2)n2nc3nc(C)cc(C)c3c2n1,3,0,-1,1,.,.
CCOc1cc(C2C3=C(CC(C)(C)CC3=O)OC3=C2C(=O)CC(C)(C)C3)c(Br)cc1O,16,5,6,0,.,.
Cc1ccc(N2C(=O)/C(=C/c3ccc(-c4cc(Cl)ccc4Cl)o3)C=C2c2ccccc2)cc1[N+](=O)[O-],-1,2,-5,0,.,.
NC(=O)C1(N2CCCCC2)CCN(S(=O)(=O)c2ccc(Cl)cc2)CC1,-9,5.4*,-2,0,0,3
CNc1nc(-c2ccc3c(c2)CCN3C(C)=O)c(C)s1,-47,1,22,1,.,.
Cn1c(=O)[nH]c(=O)c2c1nc(NCc1cccnc1)n2CCO,-5,1,2,0,.,.
Cc1nn(Cc2ccc(C(=O)NC3CCCC3)o2)c(C)c1[N+](=O)[O-],6,5.5*,0,0,-1,-15
Cc1ccc(NCCNS(=O)(=O)c2cc(C)c(C)cc2C)nn1,2,8.4*,9,1,0,3
CCCCC[C@@H](O)/C=C/[C@H]1[C@H](O)CC(=O)[C@@H]1CCCCCCC(=O)O,.,7.2*,14,.,0,3
CC(C)NC(=O)CN1C(=O)N(C)N(C)c2ncccc21,4,0,2,0,.,.
O=C(Cc1cn(-c2ccc(Cl)nn2)c2ccccc12)NCCN1CCOCC1,3,7.8*,-4,0,4,-3
CCOc1ccc(/C=C/C(=O)Nc2ccc([N+](=O)[O-])cc2OC)cc1,4,1,11,0,.,.
COc1ccc(OC)c(NC(=O)COc2ccccc2C(C)(C)C)c1,-4,-1,17,0,.,.
O=C1N[C@H](CO)C(=O)N2C[C@@H](NCc3nc(-c4ccc(F)cc4)cs3)C[C@@H]12,11,7.7*,-1,0,0,10
O=[N+]([O-])c1ccccc1OCCOCCn1cncn1,-3,0,3,0,.,.
Cc1ccc(S(=O)(=O)NC(C)C(=O)Nc2cccc(C(F)(F)F)c2)cc1 (centres undefined),14,6.0*,7,0,0,0
Cc1nc2sc(C(=O)Nc3cccc(C(F)(F)F)c3)c(C)c2c(=O)[nH]1,2,6.5*,11,0,1,-4
CC1(c2ccc3c(c2)OCCO3)NC(=O)N(Cc2cc(=O)oc3cc4c(cc23)CCC4)C1=O (centres undefined),0,6.7*,4,0,0,0
COc1cccc(CN2CCN(C(=O)c3c(OC)cccc3OC)CC2)c1,4,0,17,0,.,.
COc1ccc(-c2cn3ccccc3n2)cc1Br,-28,-7,-3,0,.,.
Cc1ccc(C)c(N2C(=N)S/C(=C/c3cn(Cc4ccc(Cl)c(Cl)c4)c4ccccc34)C2=O)c1,-1,1,-3,0,.,.
SMILES,TEAD-YAP block,GPR151 activ,MITF inh,FBW7 activator,GPR151 conf act,GPR119 ag
COc1ccc([N+](=O)[O-])cc1NS(=O)(=O)c1c(C)ccc2nsnc12,-1,-1,-3,0,.,.
C=CCNC(=O)c1ccc(C)cc1,3,0,-2,0,.,.
CCCCN(CC)C(=O)c1ccc([N+](=O)[O-])cc1Cl,4,7.7*,-18,0,0,-5
C=CCC(c1ccncc1)/[N+]([O-])=C\c1ccccc1 (centres undefined),-2,1,15,0,.,.
COc1ccccc1CC(=O)NCC1COc2ccccc2O1 (centres undefined),-2,5.7*,13,0,0,11
CC(=O)c1c(C)oc2ccc(NS(=O)(=O)c3ccc(Cl)cc3)cc12,-7,0,-13,0,.,.
COC(=O)Cn1cc(/C=C2/NC(=O)NC2=O)c2ccccc21,4,-1,-7,0,.,.
CCOC(=O)C(=NCC1CCCO1)NNc1cc(C(F)(F)F)ccc1Cl (centres undefined),2,0,-1,0,.,.
COc1ccccc1NC(=O)N(C1=NCCC1)c1ccc(Cl)cc1,-5,-1,-15,0,.,.
COc1ccc(S(=O)(=O)Nc2ccc(Cl)cc2)cc1I,9,19*,2,0,0,6
COc1cc(NC(=O)/C=C/c2ccco2)ccc1NC(=O)c1ccco1,-9,1,3,0,.,.
CCOC(=O)c1c(-c2ccccc2)oc2c1cc(NS(=O)(=O)c1ccc(C)cc1)c1ccccc12,6,-1,18,0,.,.
CC(C)c1ccc(NC(=O)c2ccc(N)cc2)c(N)c1,-50,5.8*,-3,0,0,-11
COC(=O)c1ccccc1NC(=O)CN(c1cc(OC)ccc1OC)S(C)(=O)=O,-7,5.6*,-6,0,0,8
Cc1ccc(C(=O)N2CCN3C(=O)[C@@H](C)NC(=O)[C@H]3C2)cc1F,5,4,12,0,.,.
COc1ccccc1C(=O)Nc1ccc2c(c1)C(=O)Nc1cc(Cl)ccc1O2,7,0,-1,0,.,.
CCOC(=O)C1=C(C)OC(N)=C(C#N)C1c1ccc(F)c(Br)c1 (centres undefined),3,9.6*,27,1,0,9
CO[C@H]1C[C@H](O[C@H]2[C@H](C)[C@@H](OC3O[C@H](C)C[C@H](N(C)C)[C@H]3OC(C)=O)[C@@H](C)C[C@]3(CO3)C(=O)[C@H](C)[C@@H](OC(C)=O)[C@@H](C)[C@@H](C)OC(=O)[C@@H]2C)O[C@@H](C)[C@@H]1OC(C)=O (some centres undefined),-3,6.3*!,11,0,1,-8
COc1ccc(Br)cc1S(=O)(=O)N1CCN(c2ccc(N3CCCC3)nn2)CC1,7,7.7*,3,0,1,3
Cc1ccc2onc(CNC(=O)N3CCCC3)c2c1,-4,3,-2,0,.,.
CCOC(=O)CSc1nnc2c3c(C)c(C)sc3ncn12,-5,5.8*,0,0,0,2
Cc1oc(C(=O)O)cc1CSCc1ccoc1C(=O)O,0,6.1*,3,0,1,-2
CCCN1C(=S)NC2c3ccccc3OC1(C)C2C (centres undefined),-1,7.5*,11,0,1,9
